About 83,000 compounds went through this panel and 20% of them were active in at least one assay; those are over-represented in the sample as a whole.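 Single-dose data. Exposure time 48 hours. Values below 10 considered active.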 A number with no mark means an inactive call. Activity calls are given as the source filed them.

Here are results for 40 compounds from PubChem BioAssay (NCI).

For this assay, the system named is HS 578T breast. Put plainly: NCI-60 one-dose screen, 48 h (100 = growth as untreated, 0 = no growth, -100 = all killed). As to conditions: 10 µM unless noted. The procedure:
Growth inhibition of the HS 578T human tumor cell line is measured as a screen for anti-cancer activity. Cells are grown in 96 well plates and exposed to the test compound for 48 hours. Compounds are tested at a single concentration, which is 10^-5 M for most compounds. The reported endpoint is percent growth (GI% or GIPRCNT), where numbers from 0 - 100% represent growth inhibition, and numbers from -100% - 0 represent cell death. For example, a value of 40 represents 60% growth inhibition. A value of 0 means no net growth occurred over the course of the experiment. A value of -40 indicates 40% of cells at the beginning of the experiment died by the end of the experiment. A value of -100 means all cells are dead at the end of the experiment.
NCI-60 Human Tumor Cell Lines Screen was performed using the standard one-dose NCI protocol, which is described in more detail at https://dtp.cancer.gov/discovery_development/nci-60/default.htm.
Compounds with GIPRCNT values below 10 were considered active. Activity score was based on GIPRCNT using the following formula: […]
Score is 0 for GIPRCNT values of 100 or above, 50 for GIPRCNT values of 0, and 100 for GIPRCNT values of -100.
On to `Cn1ccnc1C(=O)/C=C/c1ccc(CC(=O)Nc2cc(F)c(F)c(F)c2)cc1`, for which the growth was 13%.
For the compound `CC(C)(C)n1cc(-c2ccnc(NCCNS(=O)(=O)c3ccc(C(F)(F)F)cc3)c2)c(-c2ccccc2)n1`, the growth was 99.6%.
Then `COc1ccc(/C=N\NC(=O)c2ccc3nc(-c4ccc(Cl)cc4)[nH]c3c2)cc1`, with 32.3%; and `COC(=O)[C@@H](Cc1c[nH]c2ccccc12)NC(=O)[C@H](Cc1ccccc1)NCc1ccncc1`, with 99.3%; and `Cn1cc(-c2ccc3occ(-c4cccc(-c5ccncc5)c4)c3n2)cn1`, with -10.7% (active).
As for `COc1cccc(-c2nn(-c3ccccc3)cc2-c2ccnc(-c3cccnc3)c2)c1`, the growth is 120%.
Take `Cn1ccnc1C(=O)/C=C/c1ccc(C(=O)Nc2c(F)c(F)c(F)c(F)c2F)cc1`: the growth was 48.5%.
Turning to `COc1cc(NC(=O)c2cncnc2Nc2ccc3c(ccn3Cc3cccc(F)c3)c2)cc(OC)c1`, the growth is 51%.
Then `Oc1cccc2c1NCCC2`, with 24.3%; and `Cc1c(CC(=O)Nc2ccccc2)nnn1-c1ccccc1`, with 102%.
Then `COc1ccc(NC(=O)c2ccc(Cl)cc2Cl)cc1`, with 96.8%; and `Cc1c(C)c2c(c(C)c1OC(=O)CCC(=O)[O-])CCC(C)(CCCCCCCCCCC[P+](c1ccccc1)(c1ccccc1)c1ccccc1)O2` (stereo not given), with -15% (active).
Then `O=C(CNc1ncco1)Nc1ccc(S(=O)(=O)c2ccc(NC(=O)CNc3ncco3)cc2)cc1`, with -4.97% (active).
For the compound `CC(C)(C#N)c1cc(C(=O)Nc2cc(Nc3ncccc3-c3ncnc4nc[nH]c34)ccc2F)cc(C(F)(F)F)c1`, the growth was 30.9%.
As to `COCCNC(=O)Cc1cc(-c2ccc(Cl)cc2)n(-c2ccccc2)c1C`, the growth was 107%.
Then `Cn1cc(-c2ccc3c(Nc4cccc(NC(=O)Nc5cccc(F)c5)c4)ncnc3c2)cn1`, with 29.8%.
Next, `CN1CCN(Cc2ccc(NC(=O)c3cncc(C#Cc4cnc(N)c5ncccc45)c3)cc2Cl)CC1`: 80.1%.
`CCCCCN(CCCCC)CC(O)c1c(Cl)ccc2ccccc12` (stereo not given): the growth was 80%.
Consider `Cc1nn(C)c2ncnc(Nc3ccccc3Br)c12`, for which the growth is 101%.
Then `Cc1c2cnccc2c(C)c2c1c1cc(C(=O)O)ccc1n2C`, with 8.93% (active).
Next, `CCOc1ccccc1NC(=O)CCC(=O)OC`: 106%; `O=C1N/C(=N/N=C(c2ccccc2)c2ccccc2)S/C1=C\c1ccc(Br)cc1`: 95%.
Next, `COc1c(O[C@@H]2OC(CO)[C@H](O)[C@H](O)C2O)cc2oc3cc(O)c(CC=C(C)C)c(O)c3c(=O)c2c1CC=C(C)C` (stereo not given in full): 96.2%; `Cn1cc(-c2csc(-c3cn(C)c4ccc(F)cc34)n2)c2cnccc21`: -34.2% (active); `CCCCCCCC/C=C\CCCCCCCCOc1ccc(CC(=O)NCC[N+]2(C)CCCC2)cc1`: 84.2%.
Turning to `O=C(Nc1ncc(Cc2ccccc2)s1)c1cc(-c2ccccc2)nc2ccccc12`, the growth is 92.6%.
Then `COc1cc(CNC(=O)CCCC/C=C/C(C)C)ccc1OCc1cn(-c2cccc([N+](=O)[O-])c2)nn1`, with 90.8%; and `CCCCCCCCNC(=O)[C@@H](N)CSCOC(C)=O`, with 93.4%.
Regarding `O=C(Nc1ncc(Cc2cc(C(F)(F)F)ccc2Cl)s1)C(=S)N1CCOCC1`, the growth is 92.6%.
Turning to `CCCCN(CCC#N)C(N)=O`, the growth is 105%.
Take `O=C(/C=C/c1ccco1)c1ccc(Nc2ccnc3cc(Cl)ccc23)cc1`: the growth is 114%.
For the compound `CCOC(=O)CSc1nc2sc3c(c2c(=O)n1-c1ccccc1)CCCCC3`, the growth is 103%.
Consider `O=c1n(C2OC(CO)C(O)C2O)ccc2nccn12` (stereo not given), for which the growth was 101%.
Next, `CNC(=O)c1cc(Oc2ccc3nc(NC(=O)NC(C)C)sc3c2)ccn1`: 74.6%; `C#CCOc1cccc(Nc2ncnc3c(NC(=O)CCl)cccc23)c1`: 50.6%; `COc1ccc2c(c1)C(c1c[nH]c3ccccc13)(c1c[nH]c3ccccc13)CCO2`: 55.5%.
Next, `O=C(Nc1ccccc1)Nc1ccccc1CNc1nc(Nc2ccc(OCCN3CCCC3)cc2)ncc1Cl`: 66.3%; `O=C(Nc1cccc2c1C(=O)c1cccc(NC(=O)c3ccc(C(=O)Nc4cccc5c4C(=O)c4cccc(NC(=O)c6ccccc6)c4C5=O)cc3)c1C2=O)c1ccccc1`: 99.5%; `O=C(NC1CCCCCC1)c1ccc2c(=O)n3c(nc2c1)CCCCC3`: 83%.
Then `Clc1nc(N2CCC[N+]3(CC2)CC[N+]2(CCCNCC2)CC3)nc(N2CCC[N+]3(CC2)CC[N+]2(CCCNCC2)CC3)n1` (stereo not given), with 98.3%.
